This passage reports outcome and AC50 results from PubChem BioAssay (EPA / NIEHS).

Structures are written as SMILES. Inconclusive results are not listed. Activity calls are given as the source filed them. Rule for the calls, unless noted: active = hit-call score of the fitted dose curve at least 0.9, where 1 is the maximum; inactive = score below 0.9.

A short description of assay [1]: ACEA_ER_80hr: ACEA Biosciences xCELLigence Real-Time Cell Analysis on Estrogen Receptor Agonism for Proliferation (AID 2282667; active = hit-call score of the fitted dose curve at least 0.9, where 1 is the maximum). Conditions: T47D proliferation, impedance (xCELLigence), 80 h. The procedure, abridged:
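Real-time electrical impedance tracked growth of the human breast line T47D, with the 80 h post-dosing value used. Dosing spanned eight 1:4 steps down from a 100 uM final top concentration, run in duplicate.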

Assay [2] is described as follows: ATG_CRE_CIS: Attagene CIS-FACTORIAL HepG2 Assay for human cAMP Responsive Element (CRE) binding protein 3 (AID 2282926). The settings on record: HepG2 CRE cis-reporter, Attagene multiplexed mRNA; actives raise or lower the signal. The procedure, abridged:
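Assay format: transient reporter transfection of HepG2, 24 h treatment, total RNA isolation with DNase I step. Reporter abundance read by fluorescence after PCR and capillary separation; DMSO-normalised gain or loss fitting.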

Assay [3] has as its target CCAAT/enhancer-binding protein beta (Homo sapiens) (UniProt P17676). Kind of assay: ATG_C_EBP_CIS: Attagene CIS-FACTORIAL HepG2 Assay for human CCAAT/Enhancer Binding Protein (C/EBP) beta (AID 2282927). Conditions: HepG2 Attagene cis-factorial transcription factor reporter; actives raise or lower the signal. An outline of the steps:
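HepG2 transiently transfected with multiplexed reporter units under cis-regulatory promoters reporting endogenous C/EBPb activity. After 24 h exposure, reporter mRNA assayed by RT-PCR, fluorescent labelling, HpaI digestion and capillary electrophoresis; bidirectional fitting versus DMSO.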

Assay [4] is described as follows: ATG_DR4_LXR_CIS: Attagene CIS-FACTORIAL HepG2 Assay for human Liver X Receptor (LXR), DR4 submotif (AID 2282929). The settings on record: HepG2 Attagene DR4 cis-reporter, mRNA transcription; actives raise or lower the signal. The procedure, abridged:
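HepG2, transient MRTU transfection, cis-element (DR4) promoter; 24 h compound exposure; total RNA → oligo(dT) RT → PCR → 6-FAM primer extension → HpaI cut → CE. Gain/loss vs DMSO, bidirectional fit.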

In assay [5] the target is Aryl hydrocarbon receptor (Homo sapiens) (UniProt P35869). Kind of assay: ATG_Ahr_CIS: Attagene CIS-FACTORIAL HepG2 Assay for human Aryl Hydrocarbon Receptor (Ahr) (AID 2282930). The settings on record: HepG2 AhR cis-factorial reporter transcription; actives raise or lower the signal. An outline of the steps:
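HepG2 cells transiently transfected with cis-element-driven multiplexed reporter units; endogenous AhR activity read as reporter mRNA 24 h after dosing, via RT-PCR, 6-FAM labelling, HpaI digestion and capillary electrophoresis. Bidirectional fit relative to DMSO.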

Assay [6] can be described thus: ATG_AP_1_CIS: Attagene CIS-FACTORIAL HepG2 Assay for human Activator Protein 1 (AP-1) (AID 2282931). Conditions: HepG2 Attagene cis-factorial AP-1 reporter mRNA; actives raise or lower the signal. The procedure, abridged:
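Transient MRTU transfection of HepG2 → 24 h chemical treatment → RNA isolation, RT-PCR, 6-FAM labelling, HpaI digest → capillary electrophoresis. Fit: bidirectional, DMSO negative control.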

Assay [7] is described as follows: ATG_AP_2_CIS: Attagene CIS-FACTORIAL HepG2 Assay for human Activator Protein 2 (AP-2) (AID 2282932). The settings on record: HepG2 AP-2 cis-reporter, Attagene transcription factor profiling; actives raise or lower the signal. An outline of the steps:
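Read-out: fluorescent reporter mRNA via RT-PCR and capillary electrophoresis, 24 h post-dose in transiently transfected HepG2. Endogenous factors drive cis-promoter reporters; gain or loss of signal fitted bidirectionally against DMSO.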

A short description of assay [8]: ATG_BRE_CIS: Attagene CIS-FACTORIAL HepG2 Assay for human Bone Morphogenetic Protein (BMP) Response Element (BRE) (AID 2282933). Conditions: HepG2 BMP response element reporter, Attagene transcription factor profiling; actives raise or lower the signal. The procedure, abridged: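 Endogenous transcription factor activity read in transiently transfected HepG2 cells after 24 h chemical exposure. Bidirectional curve fitting against DMSO; readout is reporter transcript level by RT-PCR with capillary electrophoresis of labelled products.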

The target in assay [9] is Retinoic acid receptor alpha (Homo sapiens) (UniProt P10276). Kind of assay: ATG_DR5_RAR_CIS: Attagene CIS-FACTORIAL HepG2 Assay for human Retinoic Acid Receptor Alpha (RARE), DR5 submotif (AID 2282934).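 For AC50: reporter responds to endogenous RAR alpha beta and gamma in HepG2 not RARA alone.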 Conditions: HepG2 Attagene cis-factorial RARE DR5 reporter, mRNA; actives raise or lower the signal. An outline of the steps: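 HepG2 cells transiently transfected with multiplexed reporter units; DR5 cis-element drives reporter through endogenous transcription factors. After 24 h dosing, reporter mRNA quantified by RT-PCR, fluorescent labeling, HpaI digestion and capillary electrophoresis; bidirectional fitting versus DMSO.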

Assay [10] addresses Transcription factor E2F1 (Homo sapiens) (UniProt Q01094). Description: ATG_E2F_CIS: Attagene CIS-FACTORIAL HepG2 Assay for human E2F Transcription Factor 1 (AID 2282935). The settings on record: HepG2 Attagene cis-reporter, E2F reporter RNA transcripts; actives raise or lower the signal. An outline of the steps: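 Transient MRTU transfection of HepG2; 24 h compound exposure; RNA → oligo(dT) RT → PCR → FAM label → HpaI cut → CE fluorescence. Gain/loss of signal fit against DMSO.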

A short description of assay [11]: ATG_E_Box_CIS: Attagene CIS-FACTORIAL HepG2 Assay for human Enhancer Box (E-box) (AID 2282936). The settings on record: HepG2 E-box cis-reporter transcription, actives raise or lower the signal. An outline of the steps: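 Transiently transfected HepG2, endogenous TF-driven reporters, 24 h dosing. Readout: RT-PCR plus capillary electrophoresis of fluorescent reporter fragments. Gain or loss of signal fitted bidirectionally against DMSO baseline.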

The nature of assay [12]: ATG_M_61_CIS: Attagene CIS-FACTORIAL HepG2 Assay for M61 Transcription Factor (Internal Marker) (AID 2282937). The settings on record: HepG2 Attagene CIS-FACTORIAL M61 internal marker reporter; actives raise or lower the signal. The procedure, abridged: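 Human liver HepG2, transient MRTU transfection (cis promoter elements), 24 h compound. Total RNA → oligo(dT) RT → PCR → FAM label → HpaI → CE. Internal background marker; bidirectional fitting, DMSO = baseline.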

A short description of assay [13]: ATG_EGR_CIS: Attagene CIS-FACTORIAL HepG2 Assay for human Early Growth Response 1 (EGR1) (AID 2282938). The settings on record: HepG2 Attagene CIS-FACTORIAL EGR reporter mRNA; actives raise or lower the signal. An outline of the steps: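 Transient transfection of human HepG2 with multiple cis-regulated reporter units, chemical exposure 24 h, total RNA isolated. Reverse transcription, PCR, fluorescent labelling and capillary electrophoresis quantify reporter transcripts; activity fitted bidirectionally against DMSO.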

The nature of assay [14]: ATG_M_19_CIS: Attagene CIS-FACTORIAL HepG2 Assay for M19 Transcription Factor (Internal Marker) (AID 2282939). Conditions: HepG2 Attagene CIS-FACTORIAL M19 internal marker reporter; actives raise or lower the signal. The procedure, abridged:
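Internal marker readout, fitted in both directions against DMSO, from HepG2 cells carrying transfected cis-element reporter constructs; RT-PCR and capillary electrophoresis of reporter mRNA after 24 h exposure.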

The nature of assay [15]: ATG_ERE_CIS: Attagene CIS-FACTORIAL HepG2 Assay for Estrogen Response Element (ERE) (AID 2282940). The settings on record: HepG2 ERE cis-reporter, Attagene RNA transcript; actives raise or lower the signal. An outline of the steps:
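After 24 h compound treatment, RNA from transfected HepG2 cells was reverse-transcribed, reporter cDNA PCR-amplified, FAM-labelled, HpaI-cut and resolved by capillary electrophoresis. ERE-driven cis reporter transcripts reflect endogenous factors; gain or loss scored against DMSO.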

Assay [16] in a line: ATG_Ets_CIS: Attagene CIS-FACTORIAL HepG2 Assay for human Erythroblast Transformation Specific (ETS) (AID 2282941). Conditions: HepG2 ETS cis-reporter transcription, actives raise or lower the signal. An outline of the steps:
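Bidirectional fit versus DMSO of reporter mRNA signal, detected by RT-PCR and capillary electrophoresis in HepG2 cells transiently transfected with cis-element reporters and dosed 24 h.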

The target of assay [17] is Hepatocyte nuclear factor 3-beta (Homo sapiens) (UniProt Q9Y261). Kind of assay: ATG_FoxA2_CIS: Attagene CIS-FACTORIAL HepG2 Assay for human Forkhead box A2 (FOXA2) (AID 2282942). The settings on record: HepG2 cis-reporter transcription factor activity, 24 h; actives raise or lower the signal. An outline of the steps: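 Transient MRTU transfection of HepG2 liver cells; 24 h treatment; total RNA → oligo(dT) RT → PCR → FAM primer extension → HpaI cut → CE. Bidirectional fit vs DMSO.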

Assay [18] in a line: ATG_FoxO_CIS: Attagene CIS-FACTORIAL HepG2 Assay for human Forkhead box O (FoxO) (AID 2282943). Conditions: HepG2 Attagene cis-reporter, FoxO element, mRNA; actives raise or lower the signal. The procedure, abridged:
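HepG2 cells transiently transfected with cis-element-driven reporter units report endogenous FoxO activity. After 24 h chemical exposure, reporter mRNA quantified by RT-PCR, fluorescent labeling, HpaI digestion and capillary electrophoresis; bidirectional fit versus DMSO.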

Assay [19] is described as follows: ATG_GATA_CIS: Attagene CIS-FACTORIAL HepG2 Assay for human GATA Binding Protein (AID 2282944). Conditions: HepG2 GATA cis-element reporter, Attagene multiplex mRNA; actives raise or lower the signal. The procedure, abridged: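 Reporter transcripts from a GATA cis-regulated unit, among multiplexed reporters in transfected HepG2 cells, were measured by RT-PCR with capillary electrophoresis after 24 h dosing. Induction or loss scored relative to DMSO.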

Sequence of Aryl hydrocarbon receptor (Homo sapiens) (P35869 whole entry, looked up): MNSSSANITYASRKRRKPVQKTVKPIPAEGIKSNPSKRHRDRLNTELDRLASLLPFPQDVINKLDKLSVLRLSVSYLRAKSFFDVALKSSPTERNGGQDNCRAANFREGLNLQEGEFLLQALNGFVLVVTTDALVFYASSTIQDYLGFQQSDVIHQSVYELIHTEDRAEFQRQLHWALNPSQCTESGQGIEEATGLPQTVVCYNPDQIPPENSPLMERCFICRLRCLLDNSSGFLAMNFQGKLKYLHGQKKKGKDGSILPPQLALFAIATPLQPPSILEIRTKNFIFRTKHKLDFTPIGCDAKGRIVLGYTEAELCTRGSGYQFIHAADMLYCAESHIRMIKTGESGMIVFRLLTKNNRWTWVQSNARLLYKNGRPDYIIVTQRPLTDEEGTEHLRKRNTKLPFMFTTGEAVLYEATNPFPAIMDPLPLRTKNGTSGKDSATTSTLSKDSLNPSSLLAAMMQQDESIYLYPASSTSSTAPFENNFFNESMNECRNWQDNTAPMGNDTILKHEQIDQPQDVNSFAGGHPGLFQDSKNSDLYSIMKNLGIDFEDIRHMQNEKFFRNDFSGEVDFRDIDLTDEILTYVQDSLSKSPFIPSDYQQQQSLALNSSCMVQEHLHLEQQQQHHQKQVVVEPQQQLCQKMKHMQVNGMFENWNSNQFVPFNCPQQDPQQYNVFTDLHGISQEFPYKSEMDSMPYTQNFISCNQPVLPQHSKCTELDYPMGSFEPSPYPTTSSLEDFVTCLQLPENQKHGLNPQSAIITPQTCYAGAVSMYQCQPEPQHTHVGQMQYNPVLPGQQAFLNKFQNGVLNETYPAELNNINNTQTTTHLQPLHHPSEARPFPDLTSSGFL
Sequence of Transcription factor E2F1 (Homo sapiens) (Q01094 whole entry, looked up): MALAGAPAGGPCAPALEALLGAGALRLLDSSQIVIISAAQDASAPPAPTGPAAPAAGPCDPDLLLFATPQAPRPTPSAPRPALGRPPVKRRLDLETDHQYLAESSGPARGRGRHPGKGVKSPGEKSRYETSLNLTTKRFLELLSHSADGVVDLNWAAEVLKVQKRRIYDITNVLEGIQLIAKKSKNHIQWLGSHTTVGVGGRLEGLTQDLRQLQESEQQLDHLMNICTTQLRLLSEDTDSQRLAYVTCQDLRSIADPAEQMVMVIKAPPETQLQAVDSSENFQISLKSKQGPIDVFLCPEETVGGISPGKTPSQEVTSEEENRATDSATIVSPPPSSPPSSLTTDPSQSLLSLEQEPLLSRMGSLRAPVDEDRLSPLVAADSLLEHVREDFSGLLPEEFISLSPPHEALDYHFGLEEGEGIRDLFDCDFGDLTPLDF
Sequence of Retinoic acid receptor alpha (Homo sapiens) (P10276 whole entry, looked up): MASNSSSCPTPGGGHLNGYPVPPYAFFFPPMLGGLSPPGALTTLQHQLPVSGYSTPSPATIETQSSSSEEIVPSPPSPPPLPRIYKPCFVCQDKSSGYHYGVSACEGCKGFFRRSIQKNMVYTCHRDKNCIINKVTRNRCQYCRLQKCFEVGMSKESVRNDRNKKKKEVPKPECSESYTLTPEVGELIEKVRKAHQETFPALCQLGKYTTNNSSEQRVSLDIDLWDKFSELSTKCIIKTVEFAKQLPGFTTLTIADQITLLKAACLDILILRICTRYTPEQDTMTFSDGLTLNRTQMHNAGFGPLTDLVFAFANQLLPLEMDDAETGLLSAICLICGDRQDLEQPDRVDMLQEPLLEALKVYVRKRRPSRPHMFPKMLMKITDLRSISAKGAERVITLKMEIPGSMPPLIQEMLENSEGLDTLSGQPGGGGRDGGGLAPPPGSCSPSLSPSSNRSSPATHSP
Sequence of Hepatocyte nuclear factor 3-beta (Homo sapiens) (Q9Y261 whole entry, looked up): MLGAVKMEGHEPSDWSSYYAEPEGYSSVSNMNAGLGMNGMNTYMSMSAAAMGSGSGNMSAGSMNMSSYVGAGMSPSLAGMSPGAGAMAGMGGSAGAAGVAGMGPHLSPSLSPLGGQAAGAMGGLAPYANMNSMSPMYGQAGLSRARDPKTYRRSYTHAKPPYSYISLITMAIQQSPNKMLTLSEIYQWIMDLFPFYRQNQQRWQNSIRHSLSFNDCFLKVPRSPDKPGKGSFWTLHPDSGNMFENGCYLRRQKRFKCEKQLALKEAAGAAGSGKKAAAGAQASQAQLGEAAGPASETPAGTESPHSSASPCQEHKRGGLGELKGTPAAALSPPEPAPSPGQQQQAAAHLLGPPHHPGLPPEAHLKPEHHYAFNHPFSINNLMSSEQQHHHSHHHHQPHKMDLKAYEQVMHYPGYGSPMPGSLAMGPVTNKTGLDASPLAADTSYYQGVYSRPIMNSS
Sequence of CCAAT/enhancer-binding protein beta (Homo sapiens) (P17676 whole entry, looked up): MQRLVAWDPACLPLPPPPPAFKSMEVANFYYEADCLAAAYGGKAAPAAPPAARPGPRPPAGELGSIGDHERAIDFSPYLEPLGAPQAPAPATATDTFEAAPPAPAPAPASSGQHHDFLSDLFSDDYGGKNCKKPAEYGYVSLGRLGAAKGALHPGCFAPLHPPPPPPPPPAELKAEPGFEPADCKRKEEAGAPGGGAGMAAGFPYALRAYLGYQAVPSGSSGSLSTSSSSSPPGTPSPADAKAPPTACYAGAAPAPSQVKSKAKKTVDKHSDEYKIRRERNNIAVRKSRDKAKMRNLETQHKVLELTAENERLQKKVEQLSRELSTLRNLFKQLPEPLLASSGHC

Usually AC50 stands for the concentration giving half of the maximal activity seen. Consider `O=C1c2c(O)ccc(Nc3ccc(CCO)cc3)c2C(=O)c2c([N+](=O)[O-])ccc(O)c21`, for which the outcome in [1], in assay [2], in assay [3], in assay [4], in assay [7] and in assay [8] was inactive. Also, the result in assay [9], in assay [10], in assay [11], in assay [12], in assay [13] and in assay [14] was inactive. The compound was classed as inactive in assay [15], in [16], in assay [17], in assay [18] and in assay [19]. In addition, the half-maximal activity concentration (AC50) was 896 nM (active) in assay [5] and 17.7 µM (active) in [6].

In the case of `Cc1ccc2c(c1)OCC(=O)CO2`, the compound was classed as inactive in [1], in assay [2], in [3], in assay [4], in [5] and in assay [6]. For the same compound, the outcome in assay [7], in assay [8], in assay [9], in assay [10], in [11] and in assay [12] was inactive. Moreover, the compound was classed as inactive in [13], in assay [14], in assay [15], in [16], in assay [17] and in [18]. Moreover, in [19], the outcome was inactive.

As to `O=C(c1ccccc1)c1ccc(Cl)cc1`, the compound was called inactive in assay [1], in assay [2], in [3], in assay [4], in assay [5] and in [6]. The outcome in assay [7], in [8], in [9], in [10], in assay [11] and in assay [12] was inactive. Further, the compound was called inactive in assay [13], in assay [14], in assay [16], in assay [17], in [18] and in assay [19]. Also, the AC50 in [15] is 44.4 µM (active).

For the compound `CCc1cc(Cc2cc(CC)c(N)c(CC)c2)cc(CC)c1N`, the compound was classed as inactive in [1], in assay [3], in assay [5], in assay [7], in assay [8] and in assay [12]. For the same compound, the compound was called inactive in assay [13], in [14], in assay [15], in [16] and in assay [19]. Moreover, the AC50 in assay [2] was 33.4 µM (active); in assay [6], 23.6 µM (active); in assay [9] it was 2.96 µM (active); in assay [10], 54.4 µM (active); in [11] it was 9.07 µM (active); in assay [17] it was 33.4 µM (active). In addition, in [18], the AC50 was 58.8 µM (active).

`NC(=O)C(F)(F)C(F)(F)C(F)(F)C(F)(F)C(F)(F)C(F)(F)C(F)(F)F`: the compound was classed as inactive in [1], in [2], in [3], in assay [4], in assay [5] and in assay [6]. For the same compound, the call in assay [7], in assay [8], in [9], in [10], in [11] and in assay [12] was inactive. Moreover, the compound was classed as inactive in assay [13], in assay [14], in [16], in [17], in assay [18] and in assay [19]. In addition, the AC50 in assay [15] is 16 µM (active).

On to `Nc1c(Br)cc([N+](=O)[O-])cc1Br`, for which the result in [1], in assay [2], in assay [3], in assay [4], in assay [5] and in assay [6] was inactive. Besides, the result in [7], in [8], in assay [9], in assay [10], in assay [11] and in assay [12] was inactive. Besides, the compound was classed as inactive in assay [13], in assay [14], in [15], in assay [16], in assay [17] and in assay [18]. In addition, the outcome in [19] was inactive.

As for `O=S(=O)(Cl)C(F)(F)C(F)(F)C(F)(F)C(F)(F)C(F)(F)C(F)(F)C(F)(F)C(F)(F)F`, the compound was classed as inactive in [1], in assay [2], in assay [3], in assay [4], in assay [5] and in [7]. Also, the outcome in assay [8], in assay [9], in assay [10], in assay [11], in assay [12] and in assay [13] was inactive. Besides, the result in assay [14], in [16], in [17], in assay [18] and in assay [19] was inactive. Moreover, the AC50 in [6] was 57.3 µM (active); in assay [15], 29.4 µM (active).
